The structures appear in SMILES notation. Records with an inconclusive call do not appear. Active and inactive are the calls of the source. Unless noted, calls come from the whole dose curve; as a rule, active = well fitted curve in the direction sought with a large enough effect; inconclusive = small, poorly fitted or top-dose-only effect, or another doubt; inactive = no such curve, though single readings can be large; an effect the other way counts as inactive or inconclusive.

Assay [1] can be described thus: Validation screen for small molecules that induce DNA re-replication in MCF 10A normal breast cells (AID 463097). Note: nearly all actives have a fitted effect of over 60% in size. A digest of the protocol: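 Readout: Hoechst nuclear fluorescence intensity, 405 ex / 500-530 em, by scanning plate imager; re-replication scored as increase in nuclei with elevated DNA content. Cells exposed to compound 48 hr, 37 C, 5% CO2 beforehand.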

In assay [2] the target is Ubiquitin carboxyl-terminal hydrolase 2 (Homo sapiens) (UniProt O75604). In words: qHTS Validation Assay for Inhibitors of Ubiquitin-specific Protease USP2a Using CHOP2 as the Reporter (AID 463106). A digest of the protocol:
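USP2 core (10 nM final) was preincubated with compound 30 min at RT in pH 8.0 Tris/CaCl2/beta-ME/CHAPS buffer. Ub-CHOP2 and reporter substrate (25 nM final each) were then added, with fluorescence (Ex 485/Em 531) read after 60 min. Data were normalized to NEM full inhibition and fitted to concentration-response curves.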

The target of assay [3] is DNA polymerase III PolC-type (Bacillus subtilis (strain 168)) (UniProt P13267). As to the kind of experiment: qHTS Validation Assay for the Inhibitors of DNA Replication in Gram-Positive Bacteria (AID 485295).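 Note: PicoGreen fluorescence of double-stranded DNA made on primed circular M13 template; series mostly up to about 57 µM.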 A digest of the protocol: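 Reconstituted B. subtilis holoenzyme (Pol III, beta clamp, SSB, primase) was preincubated with compound at room temperature, then given single-stranded circular M13Gori plus dNTPs and NTPs. EDTA-containing PicoGreen stopped the reaction, and dsDNA product was read by fluorescence.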
On the technique in general: Quantitative high-throughput screening tests each substance at several concentrations.

In assay [4] the target is Tumor susceptibility gene 101 protein (Homo sapiens) (UniProt Q99816). In words: qHTS Validation Assay for Iinhibitors of HIV-1 Budding by Blocking the Interaction of PTAP/TSG101 (AID 485342; calls by dose curve). The method in brief: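 Tsg101 binding domain (10 uM final) in pH 7.5 HEPES/NaCl/Tween 20/EDTA/TCEP buffer was mixed with pin-transferred compounds, then FITC-labeled PTAP peptide (50 nM final) was added; after 20 min at r.t., fluorescence polarization was read.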

The nature of assay [5]: qHTS Validation Assay to Find Inhibitors of Chronic Active B-Cell Receptor Signaling (AID 485345; active = well fitted curve in the direction sought with a large enough effect in the main read-out, with a control signal flat, not every such curve was filed as active). The method in brief:
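TMD8 ABC-DLBCL cells stably carrying doxycycline-inducible IkappaBalpha–green luciferase fusion plus unfused red luciferase; compounds 46 uM to 3 nM, 4 h at 37C with doxycycline. Corrected green/red luminescence ratio normalized to 10 uM MG-132 and basal cell wells; curves fitted.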

Assay [6] addresses Beta-2 adrenergic receptor (Homo sapiens) (UniProt P07550). As to the kind of experiment: qHTS validation assay of beta-arrestin-biased ligands of beta2-adrenergic receptor (AID 485366). A digest of the protocol:
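Arrestin-recruitment (Tango) reporter: ligand-bound beta2-AR recruits beta-arrestin, releasing tTA, which upregulates luciferase. Titrations of up to 46 microM incubated 18 hr at 37 degrees C before luminescent readout.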

Assay [7] is described as follows: Quantitative high throughput screen for delayed death inhibitors of the malarial parasite plastid, 96 hour incubation (AID 488745). Note: series mostly up to about 29 µM; nearly all actives have a fitted effect of over 70% in size. The method in brief:
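P. falciparum carrying an integrated firefly luciferase reporter, grown in erythrocytes (2% hematocrit, 0.1% parasitemia final) in RPMI 1640/0.5% Albumax, was exposed to compound for 96 h (two generations) at 37 C, 5% CO2. Luminescence decrease indicated growth inhibition.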

Assay [8] is described as follows: Quantitative high throughput screen for delayed death inhibitors of the malarial parasite plastid, 48 hour incubation (AID 488752). Note: nearly all actives have a fitted effect of over 65% in size. The method in brief:
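Erythrocytes infected with P. falciparum carrying an integrated firefly luciferase reporter (2% hematocrit, 0.1% parasitemia final) were exposed to compounds in RPMI 1640/0.5% Albumax for 48 h at 37 C, 5% CO2. Growth inhibition was scored as reduced luminescence.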

Assay [9] concerns the target Thioredoxin reductase 1, cytoplasmic (Rattus norvegicus) (UniProt O89049). In words: qHTS Assay for Substrates of Mammalian Selenoprotein Thioredoxin Reductase 1 (TrxR1) (AID 488772).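 Note: NADPH fluorescence in the first read after selenite addition and not the 8 min delta; series mostly up to about 57 µM; a drop in NADPH fluorescence below the no-compound background marks a TrxR1 substrate.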 A digest of the protocol: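 Quantitative HTS in Tris-HCl buffer at pH 7.5 with EDTA and Tween-20, using rat TrxR1, 400 uM NADPH and 400 uM selenite (final). A fall in initial NADPH fluorescence relative to background marked substrate behaviour.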

Assay [10] shares this target. As to the kind of experiment: qHTS Assay for Inhibitors of Mammalian Selenoprotein Thioredoxin Reductase 1 (TrxR1) (AID 488773). Note: nearly all actives have a fitted effect of over 40% in size. Note: potency is the fitted concentration of half-maximal effect. Particulars: Potency: inhibition. A digest of the protocol: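 Steps: enzyme (90 nM) plus NADPH (400 uM final), 5 min at ~22 deg C; compound added, 15 min; selenite (400 uM final) added; fluorescence followed for 8 min. Concentration-response curves derived from the normalized delta values.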

In assay [11] the target is Flap endonuclease 1 (Homo sapiens) (UniProt P39748). In words: qHTS Validation Assay for the Inhibitors of Human Flap endonuclease 1 (FEN1) (AID 488816). A digest of the protocol:
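Human FEN1 (10 nM) preincubated 15 min at room temperature with compounds, then flap DNA substrate added at 50 nM final. Fluorescence read at 0 and 15 min; concentration-response fitted with four-parameter Hill equation.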

Assay [12] addresses M-phase phosphoprotein 8 (Homo sapiens) (UniProt Q99549). As to the kind of experiment: qHTS Validation Assay for Inhibitors for MPP8 Chromodomain Interactions with Methylated Histone Tails (AID 488949). Note: top concentration of the series differs between compounds; nearly all actives have a fitted effect of over 55% in size. The method in brief: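 MPP8 (50 nM) was preincubated with biotinylated H3(1-18)K9me3 peptide (50 nM) in PBS pH 7.4, 0.01% Tween-20 for 30 min at room temperature, then with compounds for 30 min; binding was detected by AlphaScreen.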

Assay [13] concerns the target Chromobox protein homolog 1 (Homo sapiens) (UniProt P83916). As to the kind of experiment: qHTS Validation Assay for Inhibitors of HP1-beta Chromodomain Interactions with Methylated Histone Tails (AID 488953). Note: nearly all actives have a fitted effect of over 50% in size. Note: potency is the fitted concentration of half-maximal effect. A digest of the protocol: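 HP1-beta (50 nM) was preincubated 30 min at room temperature with biotinylated H3(1-18)K9me3 peptide (50 nM) in PBS pH 7.4, 0.01% Tween-20, then with compounds 30 min. AlphaScreen signal was read after streptavidin donor/nickel chelate acceptor beads (10 ug/mL final).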

For assay [14], the target named is Methanococcus maripaludis chaperonin (MmCpn) (UniProt Q6LX38). As to the kind of experiment: High-Throughput Screening for Modulators of Cytosolic Chaperonin Activity: MmCpn Primary Screen (AID 488978).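 Note: 50 nM MmCpn enzyme hydrolysing 30 µM ATP at 37 °C.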 A digest of the protocol: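 MmCpn (50 nM final) was preincubated with compound 5 min at RT, then 30 uM ATP (final) was added and the reaction ran 10 min at 37C. ADP produced was detected by Transcreener HTRF (ex 320 nm; em 590/665 nm).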

Assay [15] deals with Transient receptor potential cation channel subfamily V member 1 (Homo sapiens) (UniProt Q8NER1). As to the kind of experiment: HTS Assay for Compounds that Act as Enhancers of the Vanilloid Receptor 1 (AID 488979). The method in brief: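 TRPV1 cells loaded with Fluo-8 calcium dye; compound added and Ca2+ signal (ex 480/em 520 nm) followed 3 min, then capsaicin at EC20 added and read 2 more min to detect enhancement.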

For assay [16], the target named is D(1A) dopamine receptor (Homo sapiens) (UniProt P21728). In words: HTS Assay for Allosteric Agonists of the Human D1 Dopamine Receptor: Primary Screen for Agonists (AID 488981). The method in brief:
(§1)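 Tetracycline-induced HEK293 Trex D1 cells with forced coupling to calcium, loaded with no-wash calcium dye; kinetic fluorescence read 180 s after compound addition for agonism, then a further 180 s after an EC20 dopamine challenge for potentiation.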

The target is the same in assay [17]. In words: HTS Assay for Allosteric Agonists of the Human D1 Dopamine Receptor: Primary Screen for Potentiators (AID 488982). A digest of the protocol: as §1
Assay [18] has the same target. As to the kind of experiment: HTS Assay for Allosteric Agonists of the Human D1 Dopamine Receptor: Primary Screen for Antagonists (AID 488983).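 Note: calcium flux response to an EC80 dopamine challenge measured with no-wash dye; nearly all actives have a fitted effect of over 65% in size.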 A digest of the protocol: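 Tetracycline-induced HEK293 T-REx cells expressing force-coupled D1 were plated overnight at 30 C, dye-loaded for calcium, and read kinetically. Compounds were pinned in, then an EC80 dopamine challenge followed after 180 s to reveal antagonism.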

The target of assay [19] is ATP-dependent 6-phosphofructokinase (Trypanosoma brucei brucei) (UniProt O15648). In words: qHTS Validation Assay to Find Inhibitors of T. brucei phosphofructokinase (AID 485368). Particulars: outcome: dose series up to 57.5 µM. The method in brief: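 Steps: substrate mix (0.5 mM F6P, 0.1 mM ATP, MgCl2, TEA pH 8.0); compound; 1.25 nM T. brucei PFK; 45 min RT; ATP depletion 10 min; ADP-to-ATP detection 10 min; luminescence read; curve fitting and classification.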

For assay [20], the target named is Thyrotropin receptor (Homo sapiens) (UniProt P16473). In words: qHTS Assay for Antagonists of the Thyroid Stimulating Hormone Receptor (AID 488980). Note: series mostly up to about 58 µM. The method in brief:
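HEK293 cells transfected with human TSHR, suspended in HEPES-buffered HBSS with 70 uM RO 20-1724, were treated with compounds plus TSH at EC80 (4 nM final). cAMP was measured by competitive HTRF (cryptate anti-cAMP antibody, cAMP-d2 acceptor).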

Chain of Methanococcus maripaludis chaperonin (MmCpn) (Q6LX38 1-543): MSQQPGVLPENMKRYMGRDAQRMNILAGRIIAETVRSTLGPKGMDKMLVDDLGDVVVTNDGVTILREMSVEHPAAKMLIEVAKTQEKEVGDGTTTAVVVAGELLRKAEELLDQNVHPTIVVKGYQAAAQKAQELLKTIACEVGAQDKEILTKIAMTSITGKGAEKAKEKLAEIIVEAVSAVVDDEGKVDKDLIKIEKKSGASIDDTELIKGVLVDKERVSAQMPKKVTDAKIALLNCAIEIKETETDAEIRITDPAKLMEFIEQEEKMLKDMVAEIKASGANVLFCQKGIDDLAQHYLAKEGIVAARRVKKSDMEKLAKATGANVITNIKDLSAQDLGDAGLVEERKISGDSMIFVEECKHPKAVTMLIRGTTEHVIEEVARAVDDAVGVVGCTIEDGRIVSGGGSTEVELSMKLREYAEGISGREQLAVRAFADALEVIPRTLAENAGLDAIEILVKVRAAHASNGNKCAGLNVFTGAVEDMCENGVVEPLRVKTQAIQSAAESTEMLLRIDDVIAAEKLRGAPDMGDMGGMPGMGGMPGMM
Chain of Flap endonuclease 1 (Homo sapiens) (P39748 whole entry, looked up): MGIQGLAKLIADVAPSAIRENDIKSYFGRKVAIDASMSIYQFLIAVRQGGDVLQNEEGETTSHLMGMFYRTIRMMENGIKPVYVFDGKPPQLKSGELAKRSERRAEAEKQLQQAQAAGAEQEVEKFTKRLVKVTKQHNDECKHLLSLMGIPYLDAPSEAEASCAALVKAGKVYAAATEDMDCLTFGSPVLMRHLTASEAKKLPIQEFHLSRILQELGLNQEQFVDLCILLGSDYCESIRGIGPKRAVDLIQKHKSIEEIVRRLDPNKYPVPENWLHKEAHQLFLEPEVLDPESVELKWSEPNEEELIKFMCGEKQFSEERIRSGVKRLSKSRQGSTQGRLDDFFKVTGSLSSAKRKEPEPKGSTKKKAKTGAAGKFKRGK
Chain of Tumor susceptibility gene 101 protein (Homo sapiens) (Q99816 whole entry, looked up, the tested form may be a part): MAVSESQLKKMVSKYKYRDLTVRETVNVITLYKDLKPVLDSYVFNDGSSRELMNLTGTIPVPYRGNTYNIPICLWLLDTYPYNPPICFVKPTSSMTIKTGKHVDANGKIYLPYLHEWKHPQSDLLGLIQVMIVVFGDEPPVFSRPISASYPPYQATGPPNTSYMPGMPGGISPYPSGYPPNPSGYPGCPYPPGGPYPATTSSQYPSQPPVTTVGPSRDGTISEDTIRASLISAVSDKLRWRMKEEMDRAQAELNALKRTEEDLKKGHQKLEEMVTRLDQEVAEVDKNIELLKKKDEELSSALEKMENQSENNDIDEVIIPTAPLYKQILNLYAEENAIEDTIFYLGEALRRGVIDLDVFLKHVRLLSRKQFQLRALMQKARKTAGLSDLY
Chain of Beta-2 adrenergic receptor (Homo sapiens) (P07550 whole entry, looked up): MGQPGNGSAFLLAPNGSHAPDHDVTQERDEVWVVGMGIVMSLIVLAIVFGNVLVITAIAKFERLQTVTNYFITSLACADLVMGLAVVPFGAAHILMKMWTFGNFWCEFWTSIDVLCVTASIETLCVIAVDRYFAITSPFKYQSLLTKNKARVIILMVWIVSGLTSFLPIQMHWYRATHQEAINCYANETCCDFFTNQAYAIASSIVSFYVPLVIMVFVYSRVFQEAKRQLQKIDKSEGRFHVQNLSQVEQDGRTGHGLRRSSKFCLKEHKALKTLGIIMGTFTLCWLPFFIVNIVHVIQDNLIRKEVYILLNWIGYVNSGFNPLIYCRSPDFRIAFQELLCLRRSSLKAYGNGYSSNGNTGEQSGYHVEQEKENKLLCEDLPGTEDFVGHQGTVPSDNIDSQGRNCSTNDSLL
Chain of Chromobox protein homolog 1 (Homo sapiens) (P83916 whole entry, looked up): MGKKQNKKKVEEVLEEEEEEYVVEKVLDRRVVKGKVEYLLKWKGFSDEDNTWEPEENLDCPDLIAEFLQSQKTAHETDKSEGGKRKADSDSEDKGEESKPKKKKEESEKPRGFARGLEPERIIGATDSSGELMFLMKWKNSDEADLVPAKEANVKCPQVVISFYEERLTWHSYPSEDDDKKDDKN
Chain of ATP-dependent 6-phosphofructokinase (Trypanosoma brucei brucei) (O15648 whole entry, looked up): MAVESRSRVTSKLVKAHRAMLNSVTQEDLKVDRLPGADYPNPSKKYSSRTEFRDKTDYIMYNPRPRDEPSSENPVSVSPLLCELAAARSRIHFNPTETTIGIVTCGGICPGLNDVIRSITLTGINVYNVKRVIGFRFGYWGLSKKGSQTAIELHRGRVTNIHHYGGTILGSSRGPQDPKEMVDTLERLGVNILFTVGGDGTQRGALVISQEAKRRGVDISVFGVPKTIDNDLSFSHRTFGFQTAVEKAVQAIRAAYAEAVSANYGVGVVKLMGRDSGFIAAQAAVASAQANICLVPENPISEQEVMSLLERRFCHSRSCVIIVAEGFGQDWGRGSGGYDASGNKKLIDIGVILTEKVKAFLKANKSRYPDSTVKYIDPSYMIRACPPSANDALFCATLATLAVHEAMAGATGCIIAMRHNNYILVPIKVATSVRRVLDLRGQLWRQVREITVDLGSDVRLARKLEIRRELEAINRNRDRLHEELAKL
Chain of Thioredoxin reductase 1, cytoplasmic (Rattus norvegicus) (O89049 whole entry, looked up): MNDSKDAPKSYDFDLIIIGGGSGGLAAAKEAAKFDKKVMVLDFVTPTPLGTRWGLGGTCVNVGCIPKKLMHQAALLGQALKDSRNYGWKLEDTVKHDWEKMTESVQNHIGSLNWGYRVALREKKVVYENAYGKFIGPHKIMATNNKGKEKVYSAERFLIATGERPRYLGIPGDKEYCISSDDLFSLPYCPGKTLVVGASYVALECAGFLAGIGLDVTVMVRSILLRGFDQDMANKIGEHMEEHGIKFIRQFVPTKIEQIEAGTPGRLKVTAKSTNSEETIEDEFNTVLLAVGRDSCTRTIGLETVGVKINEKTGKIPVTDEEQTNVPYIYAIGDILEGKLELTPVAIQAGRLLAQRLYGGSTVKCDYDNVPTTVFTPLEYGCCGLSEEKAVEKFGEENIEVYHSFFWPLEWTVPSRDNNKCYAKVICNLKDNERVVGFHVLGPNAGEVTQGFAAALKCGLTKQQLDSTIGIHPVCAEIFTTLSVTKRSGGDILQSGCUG
Chain of M-phase phosphoprotein 8 (Homo sapiens) (Q99549 whole entry, looked up): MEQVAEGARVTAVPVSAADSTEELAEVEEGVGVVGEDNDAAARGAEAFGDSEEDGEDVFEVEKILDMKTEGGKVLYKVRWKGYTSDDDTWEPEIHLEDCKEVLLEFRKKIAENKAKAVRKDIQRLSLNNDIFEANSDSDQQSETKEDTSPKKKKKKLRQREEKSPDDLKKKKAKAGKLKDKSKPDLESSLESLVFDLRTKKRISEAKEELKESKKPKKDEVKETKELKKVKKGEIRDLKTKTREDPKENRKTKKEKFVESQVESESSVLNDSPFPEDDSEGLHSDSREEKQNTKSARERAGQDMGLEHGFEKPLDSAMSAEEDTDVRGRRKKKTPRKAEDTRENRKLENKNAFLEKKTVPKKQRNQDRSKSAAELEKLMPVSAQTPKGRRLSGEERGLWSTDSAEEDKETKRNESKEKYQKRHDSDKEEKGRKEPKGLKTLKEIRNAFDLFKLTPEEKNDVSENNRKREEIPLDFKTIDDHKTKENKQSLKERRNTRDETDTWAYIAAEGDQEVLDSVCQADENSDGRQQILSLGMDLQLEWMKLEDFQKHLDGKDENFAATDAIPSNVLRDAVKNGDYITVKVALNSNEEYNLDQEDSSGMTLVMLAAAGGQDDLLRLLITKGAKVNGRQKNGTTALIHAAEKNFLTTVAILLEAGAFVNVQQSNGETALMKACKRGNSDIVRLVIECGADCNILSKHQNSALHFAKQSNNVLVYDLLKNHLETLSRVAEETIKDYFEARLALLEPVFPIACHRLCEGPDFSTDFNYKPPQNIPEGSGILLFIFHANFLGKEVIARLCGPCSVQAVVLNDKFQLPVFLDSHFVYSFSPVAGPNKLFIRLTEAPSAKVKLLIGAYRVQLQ
Chain of Transient receptor potential cation channel subfamily V member 1 (Homo sapiens) (Q8NER1 whole entry, looked up): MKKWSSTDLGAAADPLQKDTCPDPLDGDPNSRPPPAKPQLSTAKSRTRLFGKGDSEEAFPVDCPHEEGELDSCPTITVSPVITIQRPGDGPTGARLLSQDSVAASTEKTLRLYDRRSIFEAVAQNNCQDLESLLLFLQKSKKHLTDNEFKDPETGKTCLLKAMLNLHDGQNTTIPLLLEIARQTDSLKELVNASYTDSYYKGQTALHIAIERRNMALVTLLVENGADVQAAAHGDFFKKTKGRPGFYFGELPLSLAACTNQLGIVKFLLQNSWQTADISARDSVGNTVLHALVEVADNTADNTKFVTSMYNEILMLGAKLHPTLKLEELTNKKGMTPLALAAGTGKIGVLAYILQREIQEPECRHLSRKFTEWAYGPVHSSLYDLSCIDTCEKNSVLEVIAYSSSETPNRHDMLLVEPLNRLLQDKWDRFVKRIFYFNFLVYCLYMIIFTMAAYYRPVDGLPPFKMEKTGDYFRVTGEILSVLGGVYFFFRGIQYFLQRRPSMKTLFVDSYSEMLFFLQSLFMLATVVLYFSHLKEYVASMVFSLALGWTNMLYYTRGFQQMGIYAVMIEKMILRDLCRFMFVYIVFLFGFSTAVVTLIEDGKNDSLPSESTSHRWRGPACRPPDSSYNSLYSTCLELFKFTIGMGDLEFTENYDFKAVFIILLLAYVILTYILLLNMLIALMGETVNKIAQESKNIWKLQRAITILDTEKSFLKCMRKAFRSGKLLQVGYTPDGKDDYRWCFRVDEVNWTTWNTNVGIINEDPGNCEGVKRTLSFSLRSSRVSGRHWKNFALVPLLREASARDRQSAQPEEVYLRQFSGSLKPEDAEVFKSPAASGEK

`NC(=O)CN1CCCC1=O`: the Potency entry in assay [1], in assay [7], in [8], in assay [10], in assay [12] and in assay [13] was “inactive” each time. Moreover, the Potency entry in assay [17] and in [18] was “inactive” each time. The compound was classed as inactive in [2], in assay [3], in assay [4], in [5], in assay [6] and in assay [9]. Also, the outcome in assay [11], in assay [14], in [15] and in [16] was inactive.

Regarding `CNC(=O)Oc1ccc2c(c1)[C@]1(C)CCN(C)[C@@H]1N2C`, in assay [19], the compound was called inactive. Further, in [12], the Potency result is “inactive”.

As to `Cc1cc(C(C)(C)C)cc(C)c1CC1=NCCN1`, the Potency entry in assay [12] is “inactive”.

On to `Brc1c(NC2=NCCN2)ccc2nccnc12`, for which, in assay [10], the Potency was 16.8 µM (active). Further, the compound was called inactive in assay [11].

As for `COc1ccc(C(=O)N2CCCC2=O)cc1`, the Potency entry in [1], in assay [7], in [8], in assay [10], in assay [12] and in assay [13] was “inactive” throughout. Also, the Potency result in assay [17] and in assay [18] was “inactive” throughout. In addition, the compound was called inactive in [2], in [3], in assay [4], in assay [5], in assay [6] and in [19]. In addition, the call in [9], in [14], in assay [15], in assay [20] and in assay [16] was inactive.

Turning to `CCOC(=O)Nc1ccc(NCc2ccc(F)cc2)nc1N`, the call in assay [4] and in assay [11] was inactive. Moreover, the Potency is 10.6 µM (active) in [10] and 39.8 µM (active) in assay [13].

For the compound `O=C(O)c1nn(Cc2ccc(Cl)cc2Cl)c2ccccc12`, the Potency result in [1], in assay [7], in [8], in assay [10], in [12] and in assay [13] was “inactive” in each case. For the same compound, the Potency entry in [17] and in [18] was “inactive” throughout. Further, the outcome in assay [2], in assay [3], in assay [4], in [6], in assay [19] and in assay [9] was inactive. Besides, the result in assay [11], in assay [14], in assay [15], in assay [20] and in assay [16] was inactive.

These data come from PubChem BioAssay (NCATS).
